From PubChem
Shown are actives, neighbours in structure and some others; about 1.9% of the full set was active somewhere.
sEH inhibitor – inhibitors of human soluble epoxide hydrolase; recombinant human sEH enzymatic activity assay; inhibition, % at 2 µM; 91,000 tested, 0.34% active; P34913; in the data active = inhibition above about 80%
Target sequence (P34913 whole entry, looked up): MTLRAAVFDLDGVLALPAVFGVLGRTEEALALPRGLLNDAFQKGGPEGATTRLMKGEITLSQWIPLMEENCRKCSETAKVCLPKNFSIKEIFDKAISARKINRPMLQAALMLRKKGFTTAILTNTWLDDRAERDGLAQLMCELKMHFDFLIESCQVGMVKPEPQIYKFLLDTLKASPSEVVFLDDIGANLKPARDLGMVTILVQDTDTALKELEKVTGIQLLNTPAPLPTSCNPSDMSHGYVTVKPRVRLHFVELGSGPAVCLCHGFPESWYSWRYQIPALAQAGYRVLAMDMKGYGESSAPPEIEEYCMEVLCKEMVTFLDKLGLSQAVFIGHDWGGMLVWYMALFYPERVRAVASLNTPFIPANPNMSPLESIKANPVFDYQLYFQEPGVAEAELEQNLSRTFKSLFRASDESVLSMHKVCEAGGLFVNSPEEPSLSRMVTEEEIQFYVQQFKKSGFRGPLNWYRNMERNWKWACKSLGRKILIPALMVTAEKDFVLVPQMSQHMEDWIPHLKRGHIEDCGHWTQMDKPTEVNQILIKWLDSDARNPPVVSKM
sEH act – increases human soluble epoxide hydrolase activity; P34913; purified human sEH enzymatic activity, activator screen; activation, % at 2 µM; 91,000 tested, 0.04% active; AID 717; in the data active = activation above about 37%
Candida biofilm – kills Candida albicans biofilms; inhibition, % at 6 µM; 85,000 tested, 0.14% active; C. albicans biofilm + clotrimazole, Alamar Blue;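 active = inhibition above 20%; inactive = inhibition below 20%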;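 note: preformed 24 hr biofilms exposed to compound for 48 hr; 0% = biofilm without compound and 100% = blank killed by clotrimazole plus chlorhexidine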
cytoskel mod – modifiers of cytoskeleton assembly; HUVEC TNFa F-actin phalloidin imaging, high content; 91,000 tested, 0.18% active; AID 836; inhibition, % at 2 µM;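 active = inhibition above the batch mean plus 3 SD and confirmed as a hit by visual image inspection, cut at about 30% in these data, passing the limit was not always enough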
Measles CPE – protection of cells from measles virus; protection (pct of control), % at 4 µM; AID 841; Measles virus-infected cells, CPE protection, absorbance; 140,000 tested, 1.5% active; in the data active = protection mostly above about 24%, no sharp cut-off; inactive = mostly below about 26%
Starred values were filed as active, the others as inactive; x = no result shown; + = active, no number.

SMILES	sEH inhibitor	sEH act	Candida biofilm	cytoskel mod	Measles CPE
CCCCCCCC1CC(/C(C)=N/NC(N)=O)OC1=O (stereo unspecified)	x	x	x	x	3
CS(=O)(=O)N(Cc1ccc(C(=O)NCCSCc2ccco2)cc1)c1ccccc1	81*	-81	1	8	3
CSc1nnc(-c2ccc(Cl)cc2Cl)o1	9	-7	2	4	89*
COc1ccc(CCNC(=O)CN2CCC(C(N)=O)CC2)cc1	-3	1	4	-28	29
Cc1cccc(NC(=O)CSc2nc(N)cc(N)n2)c1	7	-8	9	-15	13
O=C(Nc1ccccc1SCC1CSc2nc3ccccc3c(=O)n21)c1cccc(Cl)c1 (stereo unspecified)	-3	6	x	-29	36*
O=C(O)C(O)Cc1c[nH]c2ccccc12 (stereo unspecified)	x	x	x	x	23
Cc1ccc(-c2cc(C)nc3ncnn23)cc1	1	-4	11	4	47*
Nc1nc(C2CCCCC2)cs1	-6	6	7	5	7
Cc1cccc(C)c1Nc1nnc(SC(C)C(=O)Nc2c(C)n(C)n(-c3ccccc3)c2=O)s1 (stereo unspecified)	x	x	x	x	30
O=C(CNC(=O)c1cccs1)NCC(=O)OCc1cccc(Cl)c1	8	-6	x	18	+
CCn1nnnc1SCC(=O)N1CCOCC1	5	-4	4	18	28*
COc1cccc(-n2c(Cc3cc(=O)[nH]c(=O)[nH]3)nnc2SCC(=O)NC2CCCC2)c1	-26	27	-2	8	50*
CC1CC(=O)c2cnc(NCC3CCCO3)nc2C1 (stereo unspecified)	-7	7	-3	6	2
CCOC(=O)C(C)c1nc2ccccc2[nH]c1=O (stereo unspecified)	-14	15	2	0	25*
Cn1c(CO)c(-c2ccccc2)c2cc([N+](=O)[O-])ccc21	-12	14	x	6	37*
COc1ccc(Br)cc1C(=O)N/N=C/c1ccc2c(c1)n(C)c(=O)n2C	x	x	x	x	37*
CCCCC(=O)Nc1cccc(-c2nn3c(C)nnc3s2)c1	18	-16	x	18	21
COc1ccc(OC)c(C2C3=C(CC(C)(C)CC3=O)Nc3nnnn32)c1 (stereo unspecified)	x	x	x	x	31*
CCc1nc(Nc2ccc3c(c2)OCO3)c2oc3ccccc3c2n1	0	-1	x	-25	57*
CCOC(=O)Cn1c(S(=O)(=O)Cc2ccc(F)cc2)nc(-c2ccccc2)c1-c1ccccc1	-6	7	x	-3	52*
COC(=O)CC1COc2ccccc2N1C(=O)c1cccc(Cl)c1 (stereo unspecified)	-3	6	x	-7	26*
CCn1cnc2sc(C(=O)N3CCN(Cc4ccc5c(c4)OCO5)CC3)c(C)c2c1=O	x	x	8	48	5
CCC(C)N1C(=O)C2C(C(=O)Nc3cccc(OC)c3)C3C=CC2(O3)C1C(=O)NC1CCCCC1C (stereo unspecified)	-4	3	5	-27	3
Clc1ncnc2scc(-c3ccc(Br)cc3)c12	x	x	x	x	3
SMILES	sEH inhibitor	sEH act	Candida biofilm	cytoskel mod	Measles CPE
COC(=O)c1cc(Br)c(=O)n(Cc2ccc(C(=O)O)cc2)c1	-8	10	-6	11	32*
c1ccc(-c2nc(-n3nc4ccccc4n3)nc3ccccc23)cc1	8	-9	x	-50	39
COc1cc(/C=N/OCC(=O)NC2CCCCC2)ccc1OCc1ccccc1	x	x	x	x	86*
COC(=O)CCSCc1cn2cc(Cl)ccc2n1	2	0	10	0	2
Cc1ccc([N+](=O)[O-])cc1-c1ccc(/C=N/NC(=O)c2cc3c(ccc4ccccc43)o2)o1	7	-5	x	11	11
Cc1nc2ccc(S(=O)(=O)Nc3ccccc3C)cc2s1	x	x	2	x	6
CCOc1cccc(OCCCCN2CCOCC2)c1	2	-3	0	-17	80*
CCOC(=O)C1=C(C)NC(=O)C(C(N)=O)C1c1ccccc1 (stereo unspecified)	-41	37*	4	14	7
COc1cccc(C2NC(C)(C(=O)O)C3C(=O)N(C(C)C)C(=O)C23)c1O (stereo unspecified)	12	-10	10	-13	29*
CC1(C)CC(=O)C2=C(C1)NCN(Cc1ccccc1)C2	-43	46*	5	-6	8
CN1CCN(Cc2ccc(-c3ccc(Cl)cc3)o2)CC1	-16	17	2	x	14
